GDH-TPI counter: inhibits GDH-TPI coupling enzymes, artifact for Mtb FBA screen. GDH-TPI coupled enzyme counterscreen, NADH absorbance. inhibition, % at 4.8 µM. 360,000 tested, 1.2% active. AID 588335; in the data active means inhibition above about 30%;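 further: 0% = DMSO wells and 100% = wells lacking the enzyme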
PriA SSB inh: inhibitors of Klebsiella pneumoniae PriA binding to SSB C-terminal tail; AlphaScreen SSBct-PriA binding, biotinylated peptide; inhibition, % at 33 µM; 430,000 tested, 0.6% active; AID 1272365; in the data active means inhibition mostly above about 37%, no sharp cut-off; inactive means mostly below about 20%;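 further: plate controls were negative control peptide for no effect and reference peptide for full effect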
FBA Mtb inh: Mtb fructose-bisphosphate aldolase inhibition; P9WQA3; purified M. tuberculosis FBA, fluorescence read-out; inhibition, % at 1 µM; 360,000 tested, 2.3% active; AID 588726; in the data active means inhibition above about 27%;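 further: 0% = vehicle and 100% = reference inhibitor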
Target sequence (P9WQA3 whole entry, looked up): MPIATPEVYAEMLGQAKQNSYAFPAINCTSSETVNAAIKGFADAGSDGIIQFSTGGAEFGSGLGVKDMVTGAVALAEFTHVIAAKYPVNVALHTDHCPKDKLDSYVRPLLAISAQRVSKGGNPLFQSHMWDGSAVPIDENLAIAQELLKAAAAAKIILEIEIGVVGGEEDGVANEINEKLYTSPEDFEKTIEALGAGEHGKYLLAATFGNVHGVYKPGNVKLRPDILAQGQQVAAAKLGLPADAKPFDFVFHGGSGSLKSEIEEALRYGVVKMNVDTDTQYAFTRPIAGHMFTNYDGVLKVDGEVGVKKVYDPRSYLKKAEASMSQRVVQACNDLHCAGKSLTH
Rv3671c protease: inhibitors of M. tuberculosis serine protease Rv3671c; 320,000 tested, 0.048% active; P9WHR9; AID 2606; inhibition, % at 5.96 µM; in the data active means inhibition above about 38%;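 further: extracellular domain of Rv3671c used as enzyme; 0% = enzyme with DMSO and 100% = no enzyme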
Target sequence (P9WHR9 whole entry, looked up, the tested form may be a part): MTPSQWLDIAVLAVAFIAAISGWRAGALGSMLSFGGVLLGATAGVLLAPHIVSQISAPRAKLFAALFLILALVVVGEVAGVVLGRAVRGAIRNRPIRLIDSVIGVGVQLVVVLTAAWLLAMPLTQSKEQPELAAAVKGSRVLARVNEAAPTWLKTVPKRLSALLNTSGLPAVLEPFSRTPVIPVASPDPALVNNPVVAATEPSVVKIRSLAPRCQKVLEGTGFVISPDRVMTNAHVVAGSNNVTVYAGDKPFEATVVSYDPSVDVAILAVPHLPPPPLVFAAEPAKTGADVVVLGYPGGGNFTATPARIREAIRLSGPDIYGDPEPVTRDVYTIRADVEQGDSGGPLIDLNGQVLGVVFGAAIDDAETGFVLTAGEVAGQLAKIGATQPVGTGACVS
Mtb betalactam: beta-lactam sensitization of Mtb H37Rv. M. tuberculosis H37Rv growth with meropenem, percent inhibition. inhibition, % at 25 µM. 330,000 tested, 0.27% active. AID 434955; call rule not given here;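 further: growth measured after seven days incubation then overnight dye step; 0% = bacteria only wells and 100% = bacteria with antibiotic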
UGM FP inh: Mtb UDP-galactopyranose mutase inhibition; inhibition, % at 10 µM; P9WIQ1; 320,000 tested, 0.06% active; purified UGM, fluorescence polarization probe displacement; in the data active means inhibition above about 10%, passing the limit was not always enough; inconclusive means no clear call, values can overlap the other calls
An asterisk follows results filed as active; i = inactive; ? = inconclusive; . = not tested or not shown; + = active, no number; ! = not active in a repeat. Compounds with a hit are over-represented: about 3.2% of the library has one in this group of screens.

SMILES | GDH-TPI counter | PriA SSB inh | FBA Mtb inh | Rv3671c protease | Mtb betalactam | UGM FP inh
COc1ccc(CN2CCN(c3ccccn3)CC2)c(OC)c1C | 18.6 | 3.8 | +! | 2.5 | -0.9 | -1.6
CCOc1ccc(C(=O)NCCCN2CCOCC2)cc1OCC | 2.2 | -6.9 | + | -2.5 | 5.0 | -0.6
COc1cc(-c2ccc3oc(-c4cccc(C)c4)c(C#CC4(O)CCCCC4)c3c2)cc(OC)c1OC | 34.5* | -5.9 | 117.0* | -27.5 | 59.4 | 0.3
O=C(CCS(=O)(=O)c1ccccc1)N1CCN(c2ccccc2)CC1 | -2.8 | -4.5 | 4.0 | -2.0 | -3.5 | -1.0
CN1C(=C2C(=O)OC(C)(C)OC2=O)Sc2ccccc21 | 45.7* | -6.2 | -3.0 | -1.8 | 1.9 | 0.5
Cc1cc(C)c2sc(N(CCN(C)C)C(=O)c3ccc4ccccc4c3)nc2c1 | 0.5 | 43.0*! | 1.2 | -0.6 | 38.5 | -0.4
CN(C(=O)C(=O)Nc1nc(-c2ccccn2)cs1)C1CCSC1 (centres undefined) | . | 138.0* | . | . | . | .
Cc1cc(C(=O)NN=C/C=C/c2ccc(Br)cc2)n[nH]1 | . | -6.7 | . | . | . | .
COc1ccc(C(=O)NCCCn2ccnc2)cc1[N+](=O)[O-] | 32.3* | -2.3 | 4.9 | 5.0 | 60.2 | 2.0
Cc1ccc2sc(N(CCN(C)C)C(=O)c3ccc4ccccc4c3)nc2c1C | 5.2 | 45.2*! | -0.1 | 2.9 | 3.9 | -2.9
CC(C)=NNC(=S)NC(C)(C)C | . | 43.0* | . | . | . | .
Cc1cc(NC(=O)c2c(F)cccc2F)n(-c2nc3c(cnn3-c3cccc(C)c3C)c(=O)[nH]2)n1 | . | 52.0* | . | . | . | .
CN(NC1OC(=O)c2ccccc21)c1ccc(C(F)(F)F)cc1[N+](=O)[O-] (centres undefined) | 3.7 | -3.5 | -3.8 | 1.7 | 1.8 | -3.3
O=C(O)c1ccc(-c2nc3ccccc3[nH]2)cc1 | 5.0 | -21.0 | + | -8.3 | 1.4 | 0.6
Cc1coc2c(C)c3oc(=O)c(CCC(=O)NCCCN4CCCC4=O)c(C)c3cc12 | 6.2 | -0.3 | 9.5 | 6.1 | -4.5 | -1.5
COc1ccccc1NC(=O)CSc1nnc(-c2ccccc2)n1Cc1ccco1 | . | 54.9* | . | . | . | .
COc1ccc2sc(N(CCCN(C)C)C(=O)c3ccc(S(=O)(=O)N4CCCc5ccccc54)cc3)nc2c1 | 0.3 | 36.0*! | 0.4 | -3.4 | 74.3 | -3.0
COc1ccc(N2CCN(C(=O)C3COc4ccccc4O3)CC2)cc1 (centres undefined) | -7.6 | 16.8 | -2.1 | 2.6 | -11.2 | -1.0
Cc1ccc2nc(NCC(=O)NN)nc(-c3ccccc3)c2c1 | 18.6 | -17.7 | 26.3 | -2.4 | -3.1 | 3.2
O=C(Nc1nc(-c2ccccn2)cs1)c1cc(Cl)ccc1Cl | . | 86.0* | . | . | . | .
CCOC(=O)CC(=O)CSc1nc(-c2cccnc2)cc(C)c1C#N | 7.5 | -0.2 | 3.2 | -3.2 | 14.8 | .
CCOC(=O)c1cc2c(=O)n3ccccc3nc2n(C(C)C)c1=NC(=O)c1ccco1 | 4.3 | -7.6 | + | -7.8 | 0.6 | 0.6
Cn1c(/C(C#N)=C/Nc2ccccn2)nc2ccccc21 | 31.2* | 0.0 | 4.3 | -6.3 | 70.5 | 1.5
COc1ccc(Br)cc1C=NNc1ccc(Cl)c(C(=O)O)c1 | . | -6.2 | . | . | . | .
CC(=NNC(=O)C(C)Oc1ccc([N+](=O)[O-])cc1)c1ccccn1 (centres undefined) | . | 47.8* | . | . | . | .
SMILES | GDH-TPI counter | PriA SSB inh | FBA Mtb inh | Rv3671c protease | Mtb betalactam | UGM FP inh
CC(=O)Nc1ccc2nc(NC(=O)c3ccco3)sc2c1 | 32.3* | -15.0 | -1.2 | -12.0 | 4.3 | 2.8
COc1cnc(-c2ccccn2)nc1NC(C)C | 0.9 | 95.0* | 46.5* | 1.2 | 75.2 | 0.0
O=S(=O)(c1cccs1)N(CCc1cccs1)C1CC1 | . | -43.0 | . | . | . | .
O=C(CCOc1ccccc1)Nc1ncc(-c2ccc(Cl)c(Cl)c2)s1 | . | -24.0 | . | . | . | .
COc1cc(/C=N/NC(=O)c2cc(-c3cccs3)nc3ccccc23)ccc1O | 55.6* | . | 7.5 | -7.6 | -3.3 | 1.5
Cc1ccn(CC(=O)N/N=C/c2cc([N+](=O)[O-])ccc2O)n1 | 49.4* | . | -10.9 | 2.8 | 8.3 | 0.2
COc1ccc(Br)c(C(=O)NC[C@H](OC)c2ccccc2C)c1 | . | -17.0 | . | . | . | .
Cc1ccc2nc3c(cc(C(=O)NCCCn4ccnc4)n3C)c(=O)n2c1 | 15.9 | -12.2 | + | 2.6 | 6.1 | -2.1
Clc1cccc(CSc2ncc(-c3ccccc3)[nH]2)c1 | . | 15.0 | . | . | . | .
CCN(CC)CCNc1nc2c(OC)cccc2s1 | . | 18.0 | . | . | . | .
CCCC1Oc2ccccc2C(=O)N(CC(=O)c2ccc(F)cc2)C1=O (centres undefined) | . | 54.0* | . | . | . | .
O=C(NC(=S)Nc1ccccc1N1CCCC1)c1ccccc1[N+](=O)[O-] | -3.0 | 57.4* | -1.6 | -0.3 | 14.9 | -0.2
COc1cc(-c2c(C#N)c(N)nc3c2CCCC3)ccc1O | 9.2 | 8.8 | 8.7 | -3.1 | -6.9 | 2.4
Cc1ccc(NC2=CC(=NS(=O)(=O)c3cccs3)c3ccccc3C2=O)cc1 | . | 22.7 | . | . | . | .
COc1cccc(CSc2nccn(-c3ccc(Br)cc3)c2=O)c1 | . | -12.0 | . | . | . | .
CCCn1c(/C=C/c2ccccc2)nc2ccccc21 | 38.1* | -1.2 | 52.5* | 0.4 | 60.1 | 0.5
COc1cnc(-c2ccccn2)nc1Oc1ccccc1Cl | -10.0 | 1.8 | 3.1 | -4.3 | 80.5 | 0.0
CCC(=O)N1CCc2ccc(NC(=O)COc3ccccc3OC)cc2C1 | . | -14.0 | . | . | . | .
CC(OC(=O)CNC(=O)c1ccccc1)C(=O)Nc1ccc(S(=O)(=O)N2CCOCC2)cc1 (centres undefined) | 7.6 | -20.2 | 4.8 | . | . | .
CCOC(=O)N1CCN(C(=O)CSc2nc3c(c(=O)n2Cc2ccccc2)SC(C)C3)CC1 (centres undefined) | . | -5.0 | . | . | . | .
CC(=Cc1cccs1)C(=O)c1ccccc1 | 32.4* | . | -0.8 | . | . | .
CC(C)CCNC(=O)c1c(N)n(CC2CCCO2)c2nc3ccccc3nc12 (centres undefined) | 11.7 | -65.7 | 18.8 | -44.1 | 38.2 | -3.6
COc1ccc2cc(C3=CCCCC3)ncc2c1 | 7.9 | -7.0 | 26.9* | 9.5 | . | -1.1
O=C(N/N=C/c1cc(Br)cs1)c1c[nH]c2ccccc12 | 23.8 | i | -3.1 | -21.3 | 8.1 | 1.2
CN1CCN(CCCNC(=O)c2cc3c(=O)n(C)c4ccccc4c3s2)CC1 | 12.5 | -2.0 | 89.0* | 7.9 | 2.3 | -1.1
Cc1ccc(-c2cc(-c3ccccc3)[nH]c(=S)c2C#N)cc1 | -0.9 | 1.8 | 1.2 | -1.0 | -1.2 | -0.1
CCSC1=N/C(=C\c2ccccc2)C(=O)N1 | 12.5 | -9.8 | 2.8 | 0.7 | -2.4 | 0.4

High-throughput results (PubChem)
